This is an account of results in PubChem BioAssay AID813 (Sanford-Burnham Center for Chemical Genomics, 2007).

Among all 64,000 compounds or so, fewer than 10 were called active. The list is a sample of the results. A number with no mark means an inactive call.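 How the source made its calls: active means activation factor of at least 2 at 20 µM, relative to controls; inactive means the rest.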

Alkaline phosphatase, tissue-nonspecific isozyme (Homo sapiens), sequence (P05186 whole entry, looked up): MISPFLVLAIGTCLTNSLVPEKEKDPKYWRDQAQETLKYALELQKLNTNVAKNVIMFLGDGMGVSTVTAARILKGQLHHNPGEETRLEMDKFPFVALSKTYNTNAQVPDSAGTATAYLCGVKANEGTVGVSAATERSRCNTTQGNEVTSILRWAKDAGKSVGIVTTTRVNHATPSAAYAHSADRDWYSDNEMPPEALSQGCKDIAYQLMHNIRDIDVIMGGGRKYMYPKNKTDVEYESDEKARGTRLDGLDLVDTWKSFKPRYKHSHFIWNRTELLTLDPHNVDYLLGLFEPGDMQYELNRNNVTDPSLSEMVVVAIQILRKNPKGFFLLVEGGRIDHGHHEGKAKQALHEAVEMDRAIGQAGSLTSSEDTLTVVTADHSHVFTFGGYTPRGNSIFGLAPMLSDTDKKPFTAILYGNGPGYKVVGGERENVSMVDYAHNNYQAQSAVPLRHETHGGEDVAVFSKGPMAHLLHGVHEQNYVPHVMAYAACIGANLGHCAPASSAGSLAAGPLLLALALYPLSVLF

The experiment addresses Alkaline phosphatase, tissue-nonspecific isozyme (Homo sapiens) (UniProt P05186). The experiment is described as follows: human TNAP enzyme activators, primary screen, biochemical, luminescent, intermediate phosphate acceptor level (AID 813). The following applies: purified TNAP, CDP-star luminescence, 100 mM DEA, 30 min; at 20 µM; stronger effect = higher value; scale: 0 levamisole-inhibited, 1 vehicle-only enzyme.
Take `CSCC[C@H](NC(=O)NCc1cccs1)C(=O)O`: the activation factor is 0.9.

Turning to `O=C(C1CCCO1)N(Cc1ccccc1)c1ccccc1` (stereo unspecified), the activation factor is 0.9.

For the molecule `COc1ccc(N2C(=O)C3CCCN3C2c2cc(OC)c(OC)cc2OC)cc1` (stereo unspecified), the activation factor was 0.9.

For `CN1CCN(CC(O)COCc2ccc3c(c2)OCO3)CC1` (stereo unspecified), the activation factor is 1.

On to `Cc1cc(N2C(=O)C(=O)/C(=C(/O)c3ccccc3)C2c2cccc(Br)c2)no1` (stereo unspecified), for which the activation factor is 1.

In the case of `CCSc1ncnc2c(C#N)c3n(c12)CCCCC3`, the activation factor is 0.9.

Consider `COc1ccc(C)cc1-n1nnnc1SCC(=O)c1cc(C)n(Cc2ccco2)c1C`, for which the activation factor is 0.8.

Take `O=C(COc1ccc2c3c(c(=O)oc2c1)CCC3)NC1CCCCC1`: the activation factor was 1.

In the case of `COc1ccc2nc(NC3=NCN(CC4CCCO4)CN3)nc(C)c2c1` (stereo unspecified), the activation factor was 0.9.

For the molecule `Fc1cc(F)c2nc(N3CCOCC3)sc2c1`, the activation factor is 0.9.

On to `CC1Cc2nc(SCC(=O)Nc3ccccc3F)n(C)c(=O)c2S1` (stereo unspecified), for which the activation factor was 1.

As for `CCn1c(=O)cc(O)c2ccccc21`, the activation factor is 1.

As for `CC(C)(CNCC(O)c1ccccc1)N1CCOCC1` (stereo unspecified), the activation factor is 0.9.

Regarding `CCOc1cc(S(=O)(=O)NC2CC(C)(C)NC(C)(C)C2)ccc1F`, the activation factor was 0.9.

As for `CC(CN1CCCCC1)OC(=O)c1ccccc1Cl` (stereo unspecified), the activation factor was 1.

For `COC(=O)COc1ccc2oc(=O)cc(C)c2c1`, the activation factor was 1.

As to `CCN(CC)c1ccc2cc(C(=O)O)c(=O)oc2c1`, the activation factor was 1.

As for `O=C(c1cccs1)N1CCN(Cc2ccc3c(c2)OCO3)CC1`, the activation factor is 1.

Take `COc1ccccc1N1CCN(Cc2ccc(OC)c3ccccc23)CC1`: the activation factor is 0.9.

On to `CCN(CC)CCN1C(=O)C(=O)/C(=C(/O)c2ccc(OC)c(OC)c2)C1c1ccccn1` (stereo unspecified), for which the activation factor is 1.

`Nc1nonc1C(=O)NCCc1ccccc1`: the activation factor is 0.9.

Regarding `COc1ccc(C2C(C#N)=C(N)Oc3cc(N)ccc32)cc1OC` (stereo unspecified), the activation factor was 1.

On to `COc1ccc(CCn2nnnc2C(c2ccccc2)N2CCN(C)CC2)cc1OC` (stereo unspecified), for which the activation factor was 1.

`Cc1cc(N2CCCC2=O)cc(C)c1S(N)(=O)=O`: the activation factor was 0.9.

In the case of `CC(=O)N1CCc2cc(S(=O)(=O)Nc3ccccc3N3CCN(C)CC3)ccc21`, the activation factor is 1.

For `COc1cc(C2C(C(=O)c3sc(C)nc3C)=C(O)C(=O)N2CCN(C)C)cc(OC)c1OC` (stereo unspecified), the activation factor was 0.9.

For the molecule `Cc1ccc(S(=O)(=O)NC(C)C(=O)Nc2ccccc2C(=O)N2CCCC2)cc1` (stereo unspecified), the activation factor is 0.9.

In the case of `O=C(Cn1[nH]c(=O)c2ccccc2c1=O)Nc1cccc(-c2nnc3n2CCCCC3)c1`, the activation factor was 0.9.

With `CCC(c1nnnn1Cc1ccco1)N(CCc1ccccc1)Cc1cc2cccc(C)c2[nH]c1=O` (stereo unspecified), the activation factor was 0.9.

As to `COc1ccccc1-n1c(CNC(=O)c2ccccc2)nnc1SCC(=O)Nc1nnc(C)s1`, the activation factor is 1.

As to `CCOC(=O)c1cccc(NC(=O)CCn2nnc3ccccc32)c1`, the activation factor was 0.9.

For the molecule `Clc1ccc(C2CC(c3cccs3)n3ncnc3N2)cc1Cl` (stereo unspecified), the activation factor is 1.

On to `CC(C)OCCCNc1nc2c(c(=O)n(Cc3ccccc3F)c(=O)n2C)n1C`, for which the activation factor was 0.9.

As to `O=C(NC1CCCCC1)c1ccc2c(=O)n(CC3CCCO3)c(=O)[nH]c2c1` (stereo unspecified), the activation factor was 1.

For the molecule `Cc1ccc2c(C(=O)CN3CCCC3)c(C)[nH]c2c1`, the activation factor is 0.9.

Take `O=C1C(C=NCC2CCCO2)=C(O)c2ccccc21` (stereo unspecified): the activation factor was 1.

For the molecule `CC(=O)Nc1cccc2c1[n+]([O-])c(C)c(C)[n+]2[O-]`, the activation factor is 1.

With `CC(=O)Nc1ccc(S(=O)(=O)N2CCSCC2)cc1`, the activation factor was 1.

On to `COCCCn1c(CCC(=O)O)ccc1-c1ccc(F)cc1`, for which the activation factor is 0.9.

Regarding `Cc1ccc(C)n1C(Cc1ccccc1)C(=O)O` (stereo unspecified), the activation factor is 0.8.

As for `CCCn1c(SCC(N)=O)nnc1C(C)C`, the activation factor was 0.9.

Consider `CCC(C)(C)n1nnnc1C(c1ccccc1OC)N1CCSCC1` (stereo unspecified), for which the activation factor is 0.9.

`Cc1cc(C)nc(N2C(=O)CC(Cc3ccccc3)C2=O)n1` (stereo unspecified): the activation factor is 0.9.

As to `COc1ccc(S(=O)(=O)N2CCCC(C(=O)N3CCN(C)CC3)C2)cc1C` (stereo unspecified), the activation factor was 1.

For the molecule `CCOC(=O)n1c(SCC(=O)N(CC)CC)nc2ccccc21`, the activation factor is 0.9.

For `Cc1ccccc1CSc1nnc(-c2cccnc2)n1N`, the activation factor was 0.9.

As to `O=C(OCC(=O)N1CCN(C(=O)c2ccco2)CC1)c1ccccc1Cc1ccccc1`, the activation factor was 1.

As to `Cc1cccc(NC(=O)c2ccc3ccccc3n2)n1`, the activation factor is 0.9.

For the molecule `O=C(O)c1ccc(COc2c(F)c(F)cc(F)c2F)o1`, the activation factor is 0.8.

For `CCOC(=O)Cn1c(N)c(C(=O)OC)sc1=S`, the activation factor was 0.9.

Consider `Cc1nn(C)c(C)c1S(=O)(=O)N1CCc2ccccc21`, for which the activation factor is 1.

As to `Cc1ccc(C(=O)Nc2ccccc2C(=O)NC2CCCCC2)cc1S(=O)(=O)N1CCOCC1`, the activation factor was 0.9.

Take `CN1CCC2(CC1)NC(=O)NC2=O`: the activation factor was 1.

Take `CCCNC(=O)C1CC(=O)N(c2ccc(OCC(=O)Nc3cccc(C)c3C)cc2)C1` (stereo unspecified): the activation factor was 1.

Take `Cn1c(=NC(=O)c2ccco2)sc2cccc(F)c21`: the activation factor is 0.9.

As to `O=C(CN1CCN(c2ccc(F)cc2)CC1)Nc1cccc(C(F)(F)F)c1`, the activation factor is 0.9.

As for `CC(=O)OC(C(=O)NCCc1ccccc1)c1cccnc1` (stereo unspecified), the activation factor was 1.

As to `O=C(CSc1nnc(-c2cccs2)n1Cc1ccco1)c1ccc2c(c1)OCO2`, the activation factor is 0.9.

For `Nc1nnc(C2CCCC2)s1`, the activation factor was 0.9.

Take `N=c1c2c3c(sc2ncn1CCCN1CCOCC1)CCCCC3`: the activation factor was 0.9.

Turning to `Cc1c(-c2nn(C)c(=O)c3ccccc23)oc2ccc(F)cc2c1=O`, the activation factor is 1.

`O=C(Nc1c(C(=O)N2CCCCC2)cnn1-c1ccccc1)c1ccco1`: the activation factor was 1.

For the molecule `COc1cc(OC)c(C(=O)NC2CC(C)(C)NC(C)(C)C2)cc1OC`, the activation factor is 1.

`N#CC1=C(N)OC2=C(C(=O)CCC2)C1C1CC=CCC1` (stereo unspecified): the activation factor is 0.9.

With `NC(=O)C1CCN(C2OC(=O)c3ccccc32)CC1` (stereo unspecified), the activation factor was 0.9.

For the molecule `O=C(c1ccccc1)c1ccc(OC(=O)N2CCCC2)cc1`, the activation factor was 0.9.
